# Compounds with a hit are over-represented: about 21% of the library has one in this group of screens.
# RORg inh = qHTS for inhibitors of ROR gamma transcriptional activity | Drosophila S2 Gal4-RORgamma UAS-luciferase reporter, 20 h | 310,000 tested, 5.4% active | Potency, µM (highest dose often 53.6 µM), for inactives: top-dose activity change, negative = inhibition, usual class: inhibitors | AID 2551, 2010 | Nuclear receptor ROR-gamma (Mus musculus), P51450; further: potency means the concentration at half of the fitted maximal effect; nearly all actives have a fitted effect of over 60% in size
# Target sequence (P51450 whole entry, looked up, the tested form may be a part): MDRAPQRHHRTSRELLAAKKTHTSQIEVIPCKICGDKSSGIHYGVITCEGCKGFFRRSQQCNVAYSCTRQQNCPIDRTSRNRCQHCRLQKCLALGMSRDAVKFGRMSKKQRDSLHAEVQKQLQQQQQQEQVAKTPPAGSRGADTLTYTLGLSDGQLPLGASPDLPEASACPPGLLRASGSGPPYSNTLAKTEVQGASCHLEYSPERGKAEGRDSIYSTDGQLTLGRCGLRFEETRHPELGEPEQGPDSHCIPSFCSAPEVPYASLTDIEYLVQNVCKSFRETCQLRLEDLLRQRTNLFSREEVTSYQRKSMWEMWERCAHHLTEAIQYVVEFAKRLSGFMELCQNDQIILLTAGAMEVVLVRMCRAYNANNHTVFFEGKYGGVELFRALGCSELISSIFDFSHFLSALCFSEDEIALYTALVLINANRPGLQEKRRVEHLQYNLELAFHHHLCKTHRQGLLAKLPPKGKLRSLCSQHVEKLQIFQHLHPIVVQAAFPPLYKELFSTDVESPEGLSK
#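 Using a luciferase readout, inhibitors were identified by reduced reporter activity in Drosophila cells coexpressing a copper-inducible Gal4–ROR gamma fusion and UAS-driven Photinus luciferase, incubated 20 hr after 700 uM copper sulfate.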
# ELG1 repair inh = qHTS screen for small molecules that inhibit ELG1-dependent DNA repair in human embryonic kidney (HEK293T) cells expressing luciferase-tagged ELG1. Potency, µM (highest dose often 46.1 µM), without a hit: at the top dose activity change, negative = inhibition, hits mostly inhibitors. 330,000 tested, 2.3% active. HEK293T ELG1-luciferase reporter, luminescence, 16 h; DNA damage induced by 5-fluorouridine; further: potency means the concentration at half of the fitted maximal effect; nearly all actives have a fitted effect of over 55% in size
#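 DMSO vehicle served as the neutral condition. Each well held 2,000 cells given 5-fluorouridine plus compound; after 16 hr at 37 °C/5% CO2, ONE-Glo was added and luciferase measured 30 min later.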
# TDP1 cell CPT = qHTS for Inhibitors of human tyrosyl-DNA phosphodiesterase 1 (TDP1): qHTS in cells in presence of CPT. AID 686979, 2013. Potency, µM (top dose mostly 46.2 µM), for the others: at the highest dose activity change, negative = growth inhibition, actives largely listed as inhibitors. 420,000 tested, 12% active. chicken DT40 Tdp1-/-;hTDP1 cells + 20 nM CPT, ATP luminescence, 48 h; further: potency means the concentration at half of the fitted maximal effect; nearly all actives have a fitted effect of over 55% in size
#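 Chicken DT40 Tdp1-/- cells stably complemented with human TDP1 were seeded at 400 cells/well in medium containing 20 nM camptothecin, exposed to pin-transferred compounds, and grown at 37 °C for at least 48 hr. Viability was read as ATP luminescence.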
# Gal4-VP16 FLuc = VP16 counterscreen qHTS for inhibitors of ROR gamma transcriptional activity; Drosophila S2 Gal4-VP16 UAS-luciferase, luminescence, 20 h; Potency, µM (series often up to 53.6 µM), without a hit: top-dose activity, negative = inhibition, hits mostly inhibitors; 310,000 tested, 3.5% active;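 further: Gal4-VP16 expression switched on by copper sulfate through the metallothionein promoter; potency means the concentration at half of the fitted maximal effect; nearly all actives have a fitted effect of over 50% in size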
# IL1B secr inh = qHTS for Inhibitors of Inflammasome Signaling: IL-1-beta AlphaLISA Primary Screen; THP-1 LPS/ATP IL-1B secretion, AlphaLISA, 16 h; active compounds read low; AID 743279, 2014; 360,000 tested, 4.7% active; activity change, % at 57.5 µM; in the data active means activity change below about -50%; inconclusive means mostly about -30% to -49%
#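 THP-1 cells pretreated 1 hr with compounds (up to 57.5 uM final), then stimulated with LPS (250 ng/mL final) plus ATP (1.25 mM final); secreted IL-1B measured by AlphaLISA after 16 hr, decreased signal indicating inhibition.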
# TDP1 cell noCPT = qHTS for Inhibitors of human tyrosyl-DNA phosphodiesterase 1 (TDP1): qHTS in cells in absence of CPT. DT40 Tdp1-/- hTDP1 cells, no CPT, ATP luminescence, 48 h. Potency, µM (highest dose often 46.2 µM), inactives show at the highest dose activity change, negative = growth inhibition, actives largely listed as inhibitors. 420,000 tested, 15% active; further: potency means the concentration at half of the fitted maximal effect; nearly all actives have a fitted effect of over 55% in size
#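 DT40 Tdp1-/-;hTDP1 cells, no CPT (DMSO vehicle only), 400 cells/well; compounds pin-transferred; ≥48 hr, 37 °C; CellTiter-Glo 30 min RT dark, luminescence read.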
# * hit, by the source's call; i = inactive; ? = inconclusive; . = not tested or not shown; ! = a repeat was not active; [ ] = remark or other dose. Unless noted, the call rests on the fitted dose curve; in most records, active means well fitted curve in the direction sought with a large enough effect; inconclusive means small, poorly fitted or top-dose-only effect, or another doubt; inactive means no such curve, though single readings can be large; an effect the other way counts as inactive or inconclusive. On the % scale 0 is the no-effect control and ±100 the full control effect.
SMILES,RORg inh,ELG1 repair inh,TDP1 cell CPT,Gal4-VP16 FLuc,IL1B secr inh,TDP1 cell noCPT
COc1ccc(OCc2nc(N)nc(Nc3ccccc3)n2)cc1,32%,?,-25%,-9%,-20,?
Cc1ccccc1-c1noc(-c2ccccc2C(=O)NCC2CCCO2)n1 (stereo not given),4%,0%,?,-3%,5,18µM*
CCc1cc(C(=O)Nc2cc(S(=O)(=O)N(CC)CC)ccc2N2CCN(C)CC2)sc1C,.,?,-2%,.,-2,-22%
O=C(N/N=C/c1ccncc1)c1cc2ccccc2o1,37%,0%,5%,-3%,-52*,-7%
CCC(C)c1ccc(O)c(NC(=S)NC(=O)c2cccs2)c1 (stereo not given),.,.,13µM*,.,2,23µM*
Cc1cccc(NC(=O)c2nc[nH]c2C(=O)NC2CCN(C(=O)OC(C)(C)C)CC2)c1,.,26µM*,4%,.,7,8%
C[C@]12CCC(=O)C=C1CCC1C3CC[C@](O)(C(=O)CO)[C@@]3(C)CC3OC312 (stereo not given in full),-19%,.,-11%[9.04 µM],-8%,.,-2%[9.04 µM]
O=C1CCCC(=O)N1c1ccc(O)cc1,2%,10%,-7%,4%,2,5%
O=C(CSc1nc2ccccc2s1)N1CCCCC1,37%,?,-4%,-9%,12,-11%
CCCCn1c(O)c(N=NC(=O)c2ccco2)c2ccccc21,9%,?,?,-3%,-11,18µM*
O=C(Nc1ccccn1)c1cc2ccccc2o1,4µM*,?,10µM*,6.3µM*,-97*,?
CC(C)(C)c1ccc(Oc2ccc(NC(=O)c3cccs3)cn2)cc1,?,6.5µM*,?,?,-80*,?
CCOc1ccc(NS(=O)(=O)c2ccc3ncsc3c2)cc1,42%,10%,?,-10%,14,?
Cc1csc(N2CCCC2c2nc3cc(C(F)(F)F)ccc3n2CCOCCO)n1 (stereo not given),.,.,9.2µM*,.,-15,?
Cc1ccc2c(c1)-c1c(cnn1CC(=O)N1CCN(c3cc(C)ccc3C)CC1)CO2,.,.,?,.,.,18µM*
Cc1cccc(C)c1OCC(=O)Nc1ccccc1N1CCCCC1,-44%,3%,?,18µM*,0,?
C[n+]1ccc(/C=C/c2ccc(C=S)cc2)c2ccccc21,.,.,4µM*,.,.,3.2µM*
CCOC(=O)N1CCN(C(=O)c2ccccc2N(Cc2ccccc2)S(=O)(=O)c2ccccc2)CC1,-25%,-19%,21µM*,20%,8,21µM*
COC(=O)c1ccc(CSc2ncnc3sc(C)c(C)c23)o1,18µM*,4%,-18%,?,14,-30%
O=Nc1ccc(O)c2ncccc12,1.6µM*,?,0.58µM*,5.6µM*,-98*,0.92µM*
C[C@H](CO)N1C[C@H](C)[C@@H](CN(C)Cc2ccc(C(=O)O)cc2)Oc2ncc(-c3ccc(C(=O)N(C)C)cc3)cc2C1=O,.,.,10%,.,19,-16%
CN1CCC(N2CCN(C3CN(Cc4ccccc4)S(=O)(=O)C3)CC2)CC1 (stereo not given),.,.,1%,.,13,6%
O=c1c2ccccc2nc(/C=C/c2ccc([N+](=O)[O-])o2)n1CCCO,8.9µM*,15µM*,0.58µM*,7.1µM*,-111*,1.2µM*
CCOC(=O)c1ccc(NC(=S)NCCc2ccccc2)cc1,8.9µM*,3%,?,?,67,21µM*
CN(C)c1ccc(-c2ccncc2)cc1,-17%,?,.,14%,.,.
SMILES,RORg inh,ELG1 repair inh,TDP1 cell CPT,Gal4-VP16 FLuc,IL1B secr inh,TDP1 cell noCPT
O=C(COC(=O)c1c(F)cccc1F)Nc1ccc(N2CCCCC2)cc1,.,22%,7%,.,11,10%
CCCCN1/C(=C/c2cccc[n+]2C)Sc2cc(NC(C)=O)ccc21,6%,11%,-5%,3%,8,-14%
CCCOc1ccc(C(=O)NNC(=S)NC(=O)c2ccccc2[N+](=O)[O-])cc1,18µM*,?,10µM*,20µM*,52,10µM*
C[C@]12c3[nH]c4ccccc4c3CCN1C(=O)C(CC(=O)NCc1cccc(C(F)(F)F)c1)C[C@@H]2C(=O)N1CCOCC1 (stereo not given in full),.,-11%,?,.,?,?
Cc1ccc(OC(=O)CSc2nnc(CNC(=O)c3ccccc3)o2)cc1,.,.,-6%,.,.,-9%
COc1ccc(NC(C)C(=O)N/N=C/c2cc(Br)ccc2OC)cc1 (stereo not given),0%,?,-4%,-5%,-22,-6%
CCN1C(=NCc2cccc(Cl)c2)N[C@@H](c2cccc(C(F)(F)F)c2)C(C(=O)OC)=C1C,.,.,11µM*,.,.,?
Oc1ccc(N=Nc2ccc3c(c2)OCCO3)c(O)c1,8.9µM*,?,?,10µM*,-13,?
O=C(N/N=C/c1ccc(O)cc1O)C(=O)N/N=C/c1ccc(O)cc1O,-22%,-11%,?,3%,175,?
COC(=O)CNC(=O)CSc1nc2sccc2c(=O)n1-c1ccccc1,19%,0%,5%,4%,1,6%
COc1ccc(CNc2ncnc3cc(Cl)ccc23)cc1,-36%,?,15µM*,?,56,13µM*
Cc1c(C(=O)NCc2ccc(Cl)c(Cl)c2)sc(=O)n1Cc1ccccc1F,.,.,?,.,-15,?
CC1Cc2ccccc2N1C(=O)COC(=O)c1ccc([N+](=O)[O-])o1 (stereo not given),.,-2%,?,.,-9,-15%
Nc1ccn([C@@H]2O[C@H](CO)[C@@H](OP(=O)(O)O)[C@H]2O)c(=O)n1,8%,.,5%,-13%,.,1%
Cc1ccc(NS(=O)(=O)c2cc([N+](=O)[O-])ccc2N/N=C/c2sc(N3CCOCC3)nc2-c2ccccc2)c(C)c1,-2%,5%,21µM*,-3%,0,18µM*
CC(C)(C)OC(=O)N1CCc2nc(N3CCN(c4ncccn4)CC3)ncc2C1,.,.,-11%,.,.,-26%
O=S(=O)(O)c1cc(O)c2cc(Nc3ccccc3)ccc2c1,.,.,-11%,.,2,-23%
CCCCC(=O)N1C/C=C\C(c2ccc(OC)cc2)N(Cc2ccc(F)cc2)C(=O)C1 (stereo not given),13%,4%,?,2%,12,?

# High-throughput results (PubChem)
